# From PubChem
# A selection: hits, their analogues and other compounds. The true share with any hit is near 7.5%.
# HCMV inh = human cytomegalovirus inhibition; HFF cells, HCMV-luciferase reporter, 72 h; stronger effect = lower value; activity change, negative = inhibition, % at 57.5 µM; actives 4.5% (n = 410,000); in the data active means activity change below about -60%; inconclusive means no clear call, values can overlap the other calls; inactive means above about -39%
#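 Two-dose cell screen: HFF monolayers treated with compounds and infected with luciferase-expressing HCMV at 1 PFU/cell, 72 h at 37C, then lysed for luciferase measurement.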
# VACV mCherry inh = inhibitors of vaccinia virus infection (mCherry reporter signal). AID 720579. Potency, µM (doses to about 36.5 µM), inactives show at the top dose activity change, negative = inhibition, most hits filed as inhibitors. Vaccinia virus mCherry reporter infection, fluorescence. actives 0.63% (n = 310,000); calls by dose curve; tested in A549 cells; further: potency means the concentration at half of the fitted maximal effect; nearly all actives have a fitted effect of over 35% in size
# Vaccinia Venus = inhibitors of vaccinia virus (Venus reporter); Vaccinia virus Venus reporter expression, fluorescence; Potency, µM (highest dose often 36.5 µM), for inactives: at the highest dose activity change, negative = inhibition, most hits filed as inhibitors; actives 0.46% (n = 330,000); AID 720580; calls by dose curve; tested in A549 cells; further: potency means the concentration at half of the fitted maximal effect; nearly all actives have a fitted effect of over 30% in size
# HCV inh = HCV inhibition; Huh7.5.1 HCVcc-Cre infection, luciferase reporter, 44 h; Potency, µM (doses to about 41.8 µM), for inactives: at the top dose activity change, negative = inhibition, actives largely listed as inhibitors; actives 3.4% (n = 340,000); further: potency means the concentration at half of the fitted maximal effect
#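 1,000 cells/well; 4 h culture; + compound; + HCVcc-Cre (~0.5 moi); 44 h; luciferase substrate, RT 15 min; read 15 sec.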
# FMDV antiviral = foot and mouth disease virus antiviral activity. FMDV antiviral cell-based qHTS. Potency, µM (titrated, usually from 57.9 µM), for inactives: top-dose activity change, negative = inhibition, actives largely listed as inhibitors. AID 1159524. actives 1.2% (n = 410,000); calls by dose curve; tested in HEK293T cells; further: read-out not given here; potency means the concentration at half of the fitted maximal effect; nearly all actives have a fitted effect of over 45% in size
# Giardia FBPA inh = blocks Giardia fructose-bisphosphate aldolase activity; Potency, µM (doses to about 59.6 µM), without a hit: at the highest dose activity, negative = inhibition, most hits filed as inhibitors; actives 0.71% (n = 290,000); purified Giardia FBPA; further: potency means the concentration at half of the fitted maximal effect; nearly all actives have a fitted effect of over 55% in size
# Target sequence (A8B2U2 whole entry, looked up): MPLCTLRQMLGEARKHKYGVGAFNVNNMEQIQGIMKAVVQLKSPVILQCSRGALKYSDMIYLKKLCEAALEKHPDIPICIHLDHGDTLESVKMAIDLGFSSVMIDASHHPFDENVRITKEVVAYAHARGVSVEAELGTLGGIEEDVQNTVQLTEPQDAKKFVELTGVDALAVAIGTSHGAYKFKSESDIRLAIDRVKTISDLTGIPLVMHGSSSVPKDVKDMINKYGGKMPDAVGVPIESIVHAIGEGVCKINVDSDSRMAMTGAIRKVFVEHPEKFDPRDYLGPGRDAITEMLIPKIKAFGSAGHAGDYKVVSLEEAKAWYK
#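 40 nM FBPA preincubated 10 min at RT with compound (up to 57.5 uM final), then substrate plus GAPDH/TPI/NAD/arsenate coupling and diaphorase/resazurin added. Fluorescence read after 20 min at RT, 525/598 nm.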
# An asterisk follows results filed as active; i = inactive; ? = inconclusive; nt = not tested or not shown; [ ] = remark or other dose. Unless noted, the call rests on the fitted dose curve; in most records, active means well fitted curve in the direction sought with a large enough effect; inconclusive means small, poorly fitted or top-dose-only effect, or another doubt; inactive means no such curve, though single readings can be large; an effect the other way counts as inactive or inconclusive. On the % scale 0 is the no-effect control and ±100 the full control effect.
SMILES,HCMV inh,VACV mCherry inh,Vaccinia Venus,HCV inh,FMDV antiviral,Giardia FBPA inh
N#Cc1cccc(NC(=O)CNc2cccc(S(=O)(=O)N3CCCC3)c2)c1,-26.3,-24.8%,-18.6%,2.51µM*,1.8%,nt
CCN(CC)S(=O)(=O)c1ccc(N2CCOCC2)c(NC(=O)c2cccc3c(=O)c(C)c(-c4ccccc4)oc23)c1,-8.4,nt,nt,8.91µM*,?,nt
COc1ccc(/C=C2/C(=O)ON=C2c2ccccc2)cc1OC,82.8,-8.1%,0.3%,-1.9%,22.4µM*,-18.9%
O=C(Nc1ccccc1N1CCCCC1)c1cccc([N+](=O)[O-])c1,-29.8,-16.6%,-6.4%,?,-22.4%,-0.5%
Nc1c(C(=O)Nc2ccc(S(=O)(=O)N3CCCC3)cc2)sc2nc3cc4c(cc3cc12)CCC4,?,-11.0%,9.2%,?,25.8%,-6.3%
Cc1ccc2c(c1)N(CC(=O)Nc1ccccc1C(F)(F)F)C(=O)c1cccnc1O2,0.0,-10.2%,-16.2%,nt,0.0%,nt
Cc1ccccc1CC(=O)N1CC(C)OC(C)C1 (stereo not drawn),7.8,nt,nt,11.0%,-0.7%,8.8%
CC(=O)N1CCC2(CCN(Cc3nccs3)CC2)CC1,nt,nt,nt,nt,-21.0%,4.4%
CN(N)c1nc(-c2ccccc2)nnc1C(F)(F)F,-104.5*,nt,?,-13.6%,0.0%,-4.0%
CC(=O)c1cc(C(=O)N2CCCC(CCC(=O)N(C)CCc3ccccn3)C2)cs1 (stereo not drawn),-66.5*,-28.9%,-3.3%,6.2%,-24.2%,4.9%
CC(C)(C)c1cc([N+](=O)[O-])cc(C(C)(C)C)c1O,-99.8*,nt,nt,10µM*,?,-1.0%
CCCCC1OC(CCc2ccccc2)CC2=C1C(=O)OC(C)(C)O2 (stereo not drawn),19.2,nt,nt,nt,nt,nt
CCOc1ccccc1NC(=O)C1CCN(C(=O)Cc2ccccc2)CC1,-6.1,-19.9%,-3.8%,2.24µM*,-2.3%,2.3%
O=C(COC(=O)c1ccc(S(=O)(=O)N2CCOCC2)cc1)Nc1nc(-c2ccccc2)cs1,2.1,nt,-11.4%,9.7%,10.6%,2.2%
O=C(Cc1cccs1)Nc1nc(-c2ccccc2)cs1,-37.3,nt,nt,?,?,-5.5%
COc1ccc(NC(=O)c2ccc(COCC(F)(F)F)cc2)cc1OC,-23.6,i,-25.3%,-28.1%,-18.9%,0.2%
COc1ccc(-c2csc3ncnc(N4CCN(S(=O)(=O)c5ccc(C)c(C)c5)CC4)c23)cc1,-0.9,i,-4.9%,11.2µM*,-26.2%,nt
O=C(C1CCCN(S(=O)(=O)c2cccc3nsnc23)C1)N1CCN(c2ccccc2Cl)CC1 (stereo not drawn),-13.1,-27.9%,-15.9%,nt,25.1µM*,nt
CCNC(=O)C1CCCN(C(=O)c2ccc(N(C)C)cc2)CC1 (stereo not drawn),-32.9,18.9%,-2.4%,nt,-7.6%,nt
c1ccc(-c2csc3ncn4nnnc4c23)cc1,-100.3*,-0.5%,-4.1%,8.8%,26.9%,5.6%
COc1ccc(CCNc2oc(COc3ccc(Cl)cc3)nc2C#N)cc1OC,-23.0,6.9%,4.9%,nt,31.6µM*,nt
O=C(CSc1ccccc1Cl)N1CCOCC1,-16.3,nt,nt,21.8%,2.6%,2.1%
O=C(Nc1cccc(C(=O)Nc2cc(C(=O)Nc3ccc([S+](=O)([O-])[O-])c4cc([S+](=O)([O-])[O-])cc(SOOO)c34)ccc2F)c1)Nc1cccc(C(=O)Nc2cc(C(=O)Nc3ccc([S+](=O)([O-])[O-])c4cc([S+](=O)([O-])[O-])cc([S+](=O)([O-])[O-])c34)ccc2F)c1,nt,nt,nt,nt,-8.5%,-14.3%
COc1ccccc1CN1CCN(Cc2ccc3ccccc3c2)CC1,21.8,nt,nt,-0.4%,-11.1%,?
Cc1ccc(-c2csc(NC(=O)COc3ccc(N(C)S(=O)(=O)c4ccc(C)cc4)cc3)n2)cc1,?,i,-18.0%,7.94µM*,-27.6%,-3.0%
SMILES,HCMV inh,VACV mCherry inh,Vaccinia Venus,HCV inh,FMDV antiviral,Giardia FBPA inh
COC(=O)C1CCN(C(=O)C2CC(=O)N(c3ccc(C)c(Cl)c3)C2)CC1 (stereo not drawn),0.0,-20.0%,-13.9%,8.5%,33.6%,nt
COc1ccc(C(=O)N2CCC3(CC2)OCCO3)cc1,25.6,-22.7%,-18.4%,17.5%,-1.6%,-1.1%
CCOc1ccccc1Nc1cc(C)nc2ccc(C)cc12,?,i,-16.8%,6.31µM*,?,nt
CCNC(=O)NC(=O)CSc1ccc(S(=O)(=O)N2CCCCC2)cn1,-2.5,-7.0%,-5.1%,-28.5%,-4.6%,nt
c1ccc(CSC2=NNC(c3ccccn3)S2)cc1 (stereo not drawn),82.9,?,?,?,-9.4%,2.2%
O=C(COc1ccc(S(=O)(=O)N2CCCC2)cc1)NCc1ccccn1,7.2,11.0%,22.6%,11.0%,-26.2%,4.6%
COc1cccc(/C=C/c2ccnc3ccccc23)c1OC,nt,-20.0%,-10.9%,nt,nt,nt
CS(=O)(=O)N(C(=O)NC(=O)NC12CC3CC(CC(C3)C1)C2)C1CCCCC1,-63.9*,i,-17.7%,5.6%,-7.8%,0.4%
CN(c1ccccc1)c1nc(N)c([N+](=O)[O-])c(Nc2ccccc2F)n1,5.1,nt,nt,5.62µM*,-19.8%,-8.5%
CCN(N=O)c1ccc(/C=C2\C=Cc3ccccc32)cc1,nt,43.9%,5.7%,nt,nt,nt
CC1(C)CC2CC(C)(CN2C(=S)Nc2ccccc2)C1 (stereo not drawn),-61.2*,-13.5%,-9.7%,16.5%,65.9%,0.9%
NC(=O)c1ccc(NC(=O)c2ccc(CN3CCOCC3)cc2)cc1,-8.3,nt,nt,20.0%,0.0%,3.2%
O=C(c1ccc2c(c1)OCO2)N(Cc1cc2ccc(F)cc2nc1N1CCC(O)CC1)CC1CCCO1 (stereo not drawn),nt,12.0%,37.6%,nt,-6.9%,nt
COc1ccc(CN2CCN(Cc3ccc4ccccc4c3)CC2)cc1OC,-64.9*,-29.5%,-29.5%,?,?,?
COc1ccc2c(c1)c(C(C)=O)c(C)n2-c1ccc(C(C)=O)cc1,-73.6*,i,-7.7%,8.3%,-24.0%,-10.1%
O=S(=O)(c1cc(Br)ccc1Br)N1CCC(c2noc3ccccc23)CC1,-9.3,nt,nt,nt,nt,nt
CC(C)c1ccc(CN(C(=O)c2cccs2)C2CCS(=O)(=O)C2)cc1 (stereo not drawn),-68.9*,-23.6%,-10.5%,6.0%,?,11.6%
COc1cc(/C=N/Nc2cccc(C)c2)ccc1OC(=O)c1ccco1,24.5,-15.0%,-9.9%,1.0%,69.7%,-1.0%
CCc1cccc(NC(=O)c2ccc(NC(=O)N3CCSc4ncccc43)cc2)c1,0.0,?,?,nt,28.2µM*,nt
CCCCCNC(=O)c1ccc2c(=O)n(CCc3ccccc3)c(=O)[nH]c2c1,0.0,-1.4%,1.7%,nt,5.2%,nt
O=C(Cn1c(-c2ccccc2)c[n+]2ccsc12)c1ccc(Br)cc1,-74.5*,i,1.5%,-5.3%,-11.9%,4.1%
O=C(CCc1nc(-c2cccs2)no1)Nc1ccccc1[N+](=O)[O-],-20.2,-9.4%,-7.2%,nt,12.0%,nt
CN(C)c1cc(N2CCOCC2)nc(C#N)n1,nt,-22.0%,-14.3%,nt,nt,nt
COc1ccc(NS(=O)(=O)c2cc(NC(=O)c3cccc(OCc4c(C)noc4C)c3)ccc2OC)cc1,-64.8*,?,-28.6%,?,54.5%,2.9%
